Source: PubChem BioAssay (NCATS)
Inconclusive results are not listed. A call without a number means that no potency is given here. Calls of active or inactive are those of the source. Calls come from the whole dose curve; as a rule, active = well fitted cell-killing curve with a large enough effect; inconclusive = small, poorly fitted or top-dose-only effect, or effect the other way; inactive = no such curve, though single readings can be large or run the other way.

How the values were obtained:
[1] = Quantitative High-Throughput drug screen in 47 multiple myeloma cell lines against the NCATS MIPE library collection: FR4_PLB cell viability assay (AID 1918924; note: nearly all actives have a fitted effect of over 35% in size)
Summary of the method: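 Myeloma cells (500 per well) were exposed to MIPE 4.0 compounds by pin transfer and incubated 48 hours at 37C, 5% CO2. Viability was read as ATP by CellTiter-Glo luminescence, normalised to DMSO (100%) and media-only (0%) wells.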

[2] = Quantitative High-Throughput drug screen in 47 multiple myeloma cell lines against the NCATS MIPE library collection: Delta47_JCRB cell viability assay (AID 1918925; note: nearly all actives have a fitted effect of over 45% in size)
Summary of the method: (§1)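 Inhibition of cell viability is measured here. Each line was plated at 500 cells per well, treated with MIPE 4.0 drugs, kept 48 hours at 37C, then assayed for ATP content by CellTiter-Glo luminescence.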

[3] = Quantitative High-Throughput drug screen in 47 multiple myeloma cell lines against the NCATS MIPE library collection: EJM_DSMZ cell viability assay (AID 1918926; note: nearly all actives have a fitted effect of over 30% in size)
Summary of the method: as §1
Potency is the fitted concentration of half-maximal effect.

CC1(C)S[C@H]2[C@H](NC(=O)[C@@H](N)c3ccc(O)cc3)C(=O)N2[C@@H]1C(=O)O
Potency [1]: inactive
Potency [2]: inactive
Potency [3]: inactive

Cc1ccc([C@@H]2O[C@H](CO)[C@@H](O)[C@H](O)[C@@H]2O)cc1Cc1ccc(-c2ccc(F)cc2)s1
Potency [2]: 20.9 µM (active)

Cc1cc(OCCCc2c(C(=O)O)n(Cc3cccnc3)c3c(-c4c(COc5ccc(N6CCN([S+](C)(=O)[O-])CC6)cc5)nn(C)c4C)cccc23)cc(C)c1Cl
Potency [2]: 18.7 µM (active)

Nc1ncnc2c1ncn2[C@@H]1O[C@H](CO)C[C@@H]1O
Potency [2]: inactive
Potency [3]: inactive

CC[C@H]1OC(=O)[C@H](C)[C@@H](O[C@H]2C[C@@](C)(OC)[C@@H](O)[C@H](C)O2)[C@H](C)[C@@H](O[C@@H]2O[C@H](C)C[C@H](N(C)C)[C@@H]2O)[C@](C)(O)C[C@@H](C)CN(C)[C@H](C)[C@@H](O)[C@]1(C)O
Potency [1]: inactive
Potency [3]: inactive

Cc1c[nH]c(C=C2C(=O)Nc3ccccc32)c1CCC(=O)O
Potency [2]: inactive

CC=C(C)C(=O)O[C@H]1C(C)=C[C@]23C(=O)[C@@H](C=C(CO)[C@@H](O)[C@]12O)[C@H]1[C@@H](C[C@H]3C)C1(C)C
Potency [2]: 5.26 µM (active)

C=C1C(=O)OC2C=C(C)CCC=C(C)CCC12 (centres undefined)
Potency [2]: 18.7 µM (active)

O=C1NC(=O)C(=Cc2ccc3nccnc3c2)S1
Potency [2]: 6.45 µM (active)

Nc1ncnc2c1ncn2[C@@H]1O[C@@H](CO)[C@H](O)[C@H]1O
Potency [2]: inactive
Potency [3]: inactive

O=c1ccn([C@@H]2O[C@H](CO)[C@H](O)[C@H]2O)c(=O)[nH]1
Potency [1]: inactive
Potency [3]: inactive

CCC(CC)[C@H](NC(C)=O)[C@@H]1[C@H](O)[C@@H](C(=O)O)C[C@@H]1N=C(N)N
Potency [2]: inactive
Potency [3]: inactive

C[N+]1(C)[C@@H]2CC(OC(=O)[C@H](CO)c3ccccc3)C[C@H]1[C@H]1O[C@@H]12 (some centres undefined)
Potency [1]: inactive
Potency [2]: inactive
Potency [3]: inactive

O=C1NC(=O)C(=Cc2cccc(C(F)(F)F)c2)S1
Potency [1]: inactive
Potency [3]: 20.9 µM (active)

CC1(C)O[C@H]2C[C@@H]3[C@H]4CCC5=CC(=O)C=C[C@]5(C)[C@@]4(F)[C@@H](O)C[C@]3(C)[C@]2(C(=O)CO)O1
Potency [1]: inactive
Potency [3]: inactive

Cn1cc(C=C2C(=O)Nc3cccnc32)c2ccccc21
Potency [1]: inactive
Potency [3]: inactive

CC(=O)O[C@]1(C(C)=O)CC[C@@H]2[C@@H]3C[C@H](C)C4=CC(=O)CC[C@]4(C)[C@H]3CC[C@@]21C
Potency [2]: 18.7 µM (active)
Potency [3]: 20.9 µM (active)

O=C(O)C=Cc1ccc(O)c(O)c1
Potency [3]: 13.2 µM (active)

C[C@@H]1CCN(C(=O)CC#N)C[C@H]1N(C)c1ncnc2[nH]ccc12
Potency [1]: inactive
Potency [2]: inactive
Potency [3]: inactive

O=C(O)c1ccc(-c2cc3cccnc3c(-c3ccc4nonc4c3)n2)cc1
Potency [2]: 23.5 µM (active)
Potency [3]: 18.7 µM (active)

O=C1c2c(O)cc(O)cc2O[C@H](c2cc(O)c(O)c(O)c2)[C@H]1O
Potency [1]: 26.4 µM (active)
Potency [2]: inactive
Potency [3]: 1.66 µM (active)

Clc1ccc(CCC(Cn2ccnc2)Sc2c(Cl)cccc2Cl)cc1 (centres undefined)
Potency [2]: 23.5 µM (active)

O=c1c(-c2ccc(O)cc2)coc2cc(OC3O[C@H](CO)[C@H](O)[C@H](O)[C@H]3O)cc(O)c12 (some centres undefined)
Potency [2]: 3.72 µM (active)

OC[C@H]1O[C@@H](Oc2cc(O)cc(C=Cc3ccc(O)cc3)c2)[C@H](O)[C@@H](O)[C@H]1O
Potency [1]: inactive
Potency [3]: 4.69 µM (active)

CC1(C)CCC[C@@]2(C)[C@@H]1CC[C@@]1(C)OC(=O)C[C@H]21
Potency [1]: 14.8 µM (active)
Potency [2]: inactive
Potency [3]: inactive

CC[C@@H]1C=C(C)C[C@H](C)C[C@H](OC)[C@H]2O[C@@](O)(C(=O)C(=O)N3CCCC[C@@H]3C(=O)O[C@H](C(C)=C[C@@H]3CC[C@H](Cl)[C@H](OC)C3)[C@H](C)[C@@H](O)CC1=O)[C@H](C)C[C@H]2OC
Potency [2]: 16.6 µM (active)

CCOC(=O)O[C@]1(C(=O)OCCl)CC[C@@H]2[C@H]3CCC4=CC(=O)C=C[C@]4(C)[C@@H]3[C@@H](O)C[C@@]21C
Potency [1]: inactive
Potency [2]: inactive
Potency [3]: inactive

CCC(=O)NC[C@H](Cc1ccc(OCCc2nc(-c3ccccc3)oc2C)cc1)NC(C)=CC(=O)c1ccc(C(F)(F)F)cc1
Potency [2]: inactive
Potency [3]: 26.4 µM (active)

N#CC(=C(N)Sc1ccccc1N)C(C#N)=C(N)Sc1ccccc1N
Potency [1]: 7.43 µM (active)
Potency [2]: 16.6 µM (active)
Potency [3]: 10.5 µM (active)

CC=CC[C@@H](C)C(=O)[C@H]1C(=O)N[C@@H](C(C)C)C(=O)N(C)CC(=O)N(C)[C@@H](CC(C)C)C(=O)N[C@@H](C(C)C)C(=O)N(C)[C@@H](CC(C)C)C(=O)N[C@@H](C)C(=O)N[C@H](C)C(=O)N(C)[C@@H](CC(C)C)C(=O)N(C)[C@@H](CC(C)C)C(=O)N(C)[C@@H](C(C)C)C(=O)N1C
Potency [1]: 23.5 µM (active)
Potency [2]: 23.5 µM (active)
Potency [3]: inactive

CNC(=O)c1ccccc1Sc1ccc2c(C=Cc3ccccn3)n[nH]c2c1
Potency [2]: 3.72 µM (active)
Potency [3]: 23.5 µM (active)

NC1CCC(Nc2nc(Nc3ccc(C(=O)N4CCCCC4)cc3)c3ncn(-c4cccc(F)c4)c3n2)CC1 (centres undefined)
Potency [1]: inactive
Potency [3]: inactive

COc1ccc(-c2oc3c(CC=C(C)C)c(OC4O[C@H](CO)[C@@H](O)[C@H](O)[C@@H]4O)cc(O)c3c(=O)c2OC2O[C@@H](C)[C@H](O)[C@@H](O)[C@@H]2O)cc1 (some centres undefined)
Potency [2]: 18.7 µM (active)

CC(=NNC(=S)N1CCC1)c1ccccn1
Potency [3]: inactive
